Results filed as inconclusive are left out. Values without a mark were called inactive. The call rests on the fitted dose curve; in most records, active means well fitted cell-killing curve with a large enough effect in the repeat runs; inconclusive means weak or mixed curves, or effect the other way; inactive means flat fitted curve, though single readings scatter.
On the % scale 0 is the no-effect control and ±100 the full control effect.

A short description of this assay: qHTS assay to identify small molecule agonists of the androgen receptor (AR) signaling pathway in the presence of an antagonist - cell viability counter screen (AID 1259379). Further: nearly all actives have a fitted effect of over 25% in size. The conditions noted are these: MDA-kb2 viability, CellTiter-Fluor, 16 h; series mostly up to 92.4 µM; activity change, negative = cytotoxicity: at the top concentration. From the text:
National Center for Advancing Translational Sciences [NCATS]
NIH Chemical Genomics Center [NCGC]
U.S. Environmental Protection Agency [EPA]
National Institutes of Environmental Health Sciences [NIEHS]
National Toxicology Program [NTP]
U.S. Food and Drug Administration [FDA]
Androgen receptor (AR) is an important member of nuclear receptor family. Its signaling plays a critical role in AR-dependent prostate cancer and other androgen related diseases. Considerable attention has been given in the past decades to develop methods to study and screen for the environmental chemicals that have the potential to interfere with metabolic homeostasis, reproduction, developmental and behavioral functions. Therefore AR binding assay for screening against androgen agonists and antagonists can be used to identify potential endocrine disruptors.
MDA-kb2 cells (from ATCC, deposited by Wilson et al.) are human breast carcinoma cells that were stably transfected with a luciferase reporter gene under control of the MMTV promoter that contains response elements for both androgen receptor (AR) and glucocorticoid receptor (GR). This particular screening for measuring luciferase reporter gene activity using MDA-kb2 cells against Tox21 10K library compounds is a confirmation study on agonist mode screening in the presence of AR-antagonist compound (Nilutamide) at 3.0uM final concentration. The cytotoxicity of the compounds was tested in parallel by measuring the cell viability using CellTiter-Fluor assay system (Promega, Madison, WI) in the same wells.
Tox21 Assay Protocol Summary:
MDA-kb2 cells (cells cultured without CO2) were dispensed at 3,000 cells/well in 4uL of culture medium into white wall/solid-bottom 1536-well plates (Corning Life Sciences, Corning, NY) using a Multidrop Combi (Thermo Fisher Scientific Inc., Waltham, MA) dispenser. The assay plates were incubated at 37C and 0% CO2 for 5hr. One uL of 3.0uM (final concentration) Nilutamide or assay buffer was added using two separate tips of Flying Reagent Dispenser (FRD, Aurora Discovery, San Diego, CA). Then 23nL of compounds dissolved in DMSO at 15 concentrations and positive controls were transferred to the assay plates using a Pintool station (Wako, San Diego, CA). The assay plates were incubated at 37C and 0% CO2 for 16 hr. After 15hr incubation at 37C, 1uL/well CellTiter-Fluor reagent (Promega Corporation) was added to each well of the assay plates using FRD. After 1hr incubation at 37C and 0% CO2, the fluorescence signal was measured using a ViewLux plate reader (PerkinElmer, Shelton, CT).
As to `Cc1ccccc1OCC(=O)O`, the “activity change, negative = cytotoxicity” value is 4.78%.

`N=C(N)N`: the “activity change, negative = cytotoxicity” value is 2.46% [at 42.5 µM].

For `CC1=C(O)C(=O)CO1`, the “activity change, negative = cytotoxicity” value was 0.172%.

Regarding `CCCOc1ccc(C(=O)OCCN(CC)CC)cc1N`, the “activity change, negative = cytotoxicity” value is 0.495% [at 42.5 µM].

In the case of `CO/N=C(\C(=O)O)c1csc(NC(=O)CCl)n1`, the “activity change, negative = cytotoxicity” value is 1.38% [at 42.5 µM].

As to `CC(CC(=O)Cl)CC(C)(C)C` (stereo not given), the “activity change, negative = cytotoxicity” value is 0.831%.

As to `Clc1ccc2c(c1)Nc1ccccc1S2`, the “activity change, negative = cytotoxicity” value was -1.18% [at 42.5 µM].

For the compound `O=S(=O)(O)CC(O)CCl` (stereo not given), the “activity change, negative = cytotoxicity” value is 4.14%.

In the case of `CCOC(=O)CC(C(C)=O)C(C)=O`, the “activity change, negative = cytotoxicity” value was -2.22%.

For the compound `O=P(O)(O)C(O)(Cc1cccnc1)P(=O)(O)O`, the “activity change, negative = cytotoxicity” value was -0.368% [at 42.5 µM].

Regarding `CCCc1ccc(O)c(OC)c1`, the “activity change, negative = cytotoxicity” value was 1.47%.

For `COc1cc(C(=O)NC2CCCNC2)cc(OC)c1OC` (stereo not given), the “activity change, negative = cytotoxicity” value is 4.25% [at 42.5 µM].

In the case of `O=S(=O)(O)c1cc(I)c(O)c2ncccc12`, the “activity change, negative = cytotoxicity” value was -3.43% [at 42.5 µM].

Regarding `CCCCCCCCCCCCCCCC/C=C/C1CC(=O)OC1=O` (stereo not given), the “activity change, negative = cytotoxicity” value was 0.0792% [at 42.5 µM].

For the compound `COC(=O)/C=C(\C)CCC=C(C)C`, the “activity change, negative = cytotoxicity” value is 0.534%.

Consider `CC(C)(Sc1cc(C(C)(C)C)c(O)c(C(C)(C)C)c1)Sc1cc(C(C)(C)C)c(O)c(C(C)(C)C)c1`, for which the “activity change, negative = cytotoxicity” value was 4.17% [at 42.5 µM].

Regarding `CCO/C=C1\N=C(c2ccccc2)OC1=O`, the “activity change, negative = cytotoxicity” value was 0.318%.

In the case of `Cc1ccc(S(=O)(=O)NC(=O)NN2CC3CCCC3C2)cc1` (stereo not given), the “activity change, negative = cytotoxicity” value is 0.422% [at 42.5 µM].

Take `CCCC[O][Al]([O]CCCC)[O]CCCC`: the “activity change, negative = cytotoxicity” value is -1.11%.

Take `CC1(C)CC(N)CC(C)(C)N1`: the “activity change, negative = cytotoxicity” value is -1.52%.

For the compound `CC(C)C[P+](C)(CC(C)C)CC(C)C`, the “activity change, negative = cytotoxicity” value is 1.74%.

As to `N[C@H]1C(O)O[C@H](CO)[C@@H](O)[C@@H]1O` (stereo not given in full), the “activity change, negative = cytotoxicity” value was 4.48% [at 42.5 µM].

Regarding `COc1ccccc1N1CCN(CC(O)COc2cc(OC)c(OC)c(OC)c2)CC1` (stereo not given), the “activity change, negative = cytotoxicity” value was 4.54% [at 42.5 µM].

Turning to `CCC(C)c1nccnc1OC` (stereo not given), the “activity change, negative = cytotoxicity” value is 0.269%.

Regarding `COC(=O)c1ccc(C(=O)O)cc1`, the “activity change, negative = cytotoxicity” value was -1.43%.

On to `CC(C)=CCC/C(C)=C\C#N`, for which the “activity change, negative = cytotoxicity” value is 0.0285%.

Take `N=C(N)S(=O)O`: the “activity change, negative = cytotoxicity” value was 1.1%.

Consider `CCCCCCC(=O)c1ccccc1`, for which the “activity change, negative = cytotoxicity” value is 0.88%.

Take `Cc1ccc(Br)cc1`: the “activity change, negative = cytotoxicity” value was 0.766%.

`c1coc(Cn2cccc2)c1`: the “activity change, negative = cytotoxicity” value was 3.03%.

Take `C=CC(=O)OCCOCCOCC`: the “activity change, negative = cytotoxicity” value is -3.19%.

Take `C/C(=N\O)c1ccc(OCC(=O)N2CCCCC2)cc1`: the “activity change, negative = cytotoxicity” value was -0.558% [at 42.5 µM].

For `COC(=O)c1cc(Cl)c(NC(C)=O)cc1OC`, the “activity change, negative = cytotoxicity” value is 2.9% [at 42.5 µM].

As for `CC(=O)OC/C=C(/C)CCC=C(C)C`, the “activity change, negative = cytotoxicity” value is -1.27%.

Regarding `Cc1cc2c(cc1CC(=O)c1sccc1S(=O)(=O)Nc1onc(C)c1Cl)OCO2`, the “activity change, negative = cytotoxicity” value is 0.3% [at 42.5 µM].

As to `O=C1CC2(CCCC2)CC(=O)N1CCNCC1COc2ccccc2O1` (stereo not given), the “activity change, negative = cytotoxicity” value was 2% [at 42.5 µM].

With `COC(=O)C(c1ccccc1Cl)N1CCc2sccc2C1` (stereo not given), the “activity change, negative = cytotoxicity” value was -0.616% [at 42.5 µM].

With `CC(C)C(=O)Nc1cccc(C2CN3CCSC3=N2)c1` (stereo not given), the “activity change, negative = cytotoxicity” value is 1.34% [at 42.5 µM].

For the compound `CCCCNCC`, the “activity change, negative = cytotoxicity” value is -1.43%.

In the case of `CCCCCCC(O)CO` (stereo not given), the “activity change, negative = cytotoxicity” value is -1.56%.

The values are drawn from PubChem BioAssay (Tox21).
